The values below come from PubChem BioAssay (Tox21).

Structures are written as SMILES. Inconclusive results are not listed. Unmarked numbers belong to inactive results. The source made the active and inactive calls. Calls follow the shape of the dose curve; as a rule, active = well fitted curve in the direction sought with a large enough effect in the repeat runs; inconclusive = weak or mixed curves; inactive = no such curve, though single readings can be large; an effect the other way counts as inactive or inconclusive.

Assay [1] can be described thus: qHTS RealTime-Glo MT Cell Viability Assay in HepG2 cells - 40 hour (AID 1224870). Also: nearly all actives have a fitted effect of over 50% in size. An outline of the steps: (§1)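 HepG2 cells (600/well) mixed with RealTime-Glo MT reagent, settled 5 h at 37 C/5% CO2 before compound addition. Nonlytic NanoLuc luminescence from viable-cell prosubstrate reduction read repeatedly during 40 h treatment at 37 C.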
On the technique in general: In qHTS, concentration-response curves come from the screen itself.

Assay [2] in a line: qHTS RealTime-Glo MT Cell Viability Assay in HEK293 cells - 16 hour (AID 1224872). Also: nearly all actives have a fitted effect of over 50% in size. Also: potency is read from the fitted curve at half-maximal effect. As to activity change, negative = cytotoxicity: top concentration of the series differs between compounds. Put shortly: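 Reads taken at 0, 8, 16, 24, 32 and 40 h from the same wells. HEK293 cells (600/well) carried RealTime-Glo reagents from seeding, with compound added after a 5 h settle at 37 C.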
Assay [3] in a line: qHTS RealTime-Glo MT Cell Viability Assay in HepG2 cells - 8 hour (AID 1224873). Also: nearly all actives have a fitted effect of over 55% in size. An outline of the steps:
as §1

The nature of assay [4]: qHTS RealTime-Glo MT Cell Viability Assay in HEK293 cells - 40 hour (AID 1224874). Also: nearly all actives have a fitted effect of over 50% in size. Also: potency is read from the fitted curve at half-maximal effect. The settings on record: RealTime-Glo luminescence; max response: stronger effect = lower value. Put shortly:
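600 cells/well were plated with the nonlytic NanoLuc/prosubstrate reagent, pre-incubated 5 h, then given 23 nL of compound in DMSO. Incubation at 37 C for 40 h, with luminescence from viable-cell-reduced substrate read repeatedly from 0 h.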

A short description of assay [5]: qHTS RealTime-Glo MT Cell Viability Assay in HepG2 cells - 32 hour (AID 1224877). Also: nearly all actives have a fitted effect of over 55% in size. Also: potency is read from the fitted curve at half-maximal effect. An outline of the steps: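 HepG2 suspension premixed with RealTime-Glo reagents is plated at 600 cells per well and left 5 h at 37 C/5% CO2. Compounds in DMSO then go in, and bioluminescence reflecting viable cell number is recorded over 40 h.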
Assay [6] in a line: A CellTox Green Cytotoxicity Assay to monitor cytotoxicity in HepG2 cells - 24 hour (AID 1224878). Also: nearly all actives have a fitted effect of over 45% in size. Also: potency is read from the fitted curve at half-maximal effect. Put shortly: (§2)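 HepG2 cells, 600/well, preincubated 5 h with CellTox Green dye, then exposed to Tox21 compounds in DMSO at 37 C for up to 40 h. Dead-cell DNA fluorescence read at the indicated time point.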
Assay [7] in a line: A CellTox Green Cytotoxicity Assay to monitor cytotoxicity in HepG2 cells - 40 hour (AID 1224879). Also: nearly all actives have a fitted effect of over 40% in size. Also: potency is read from the fitted curve at half-maximal effect. Put shortly: as §2
Assay [8] is described as follows: A CellTox Green Cytotoxicity Assay to monitor cytotoxicity in HEK293 cells - 24 hour (AID 1224875). Also: series mostly up to about 77 µM; nearly all actives have a fitted effect of over 45% in size. Put shortly:
(§3)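 HEK293 cells, 600/well, were preincubated 5 hours and then exposed to compounds at 37 C for up to 40 hours. A cell-impermeant cyanine dye staining dead-cell DNA was read by fluorescence at 0, 8, 16, 24, 32 and 40 h time points.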

Assay [9] in a line: A CellTox Green Cytotoxicity Assay to monitor cytotoxicity in HepG2 cells - 16 hour (AID 1224876). Also: nearly all actives have a fitted effect of over 45% in size. Also: potency is read from the fitted curve at half-maximal effect. Put shortly:
as §2

Assay [10] is described as follows: A CellTox Green Cytotoxicity Assay to monitor cytotoxicity in HEK293 cells - 40 hour (AID 1224871). Also: nearly all actives have a fitted effect of over 45% in size. Also: potency is read from the fitted curve at half-maximal effect. Put shortly: as §3
% is scaled to controls: 0 for no effect and ±100 for the full control effect.

For the compound `Cc1ccc(S(=O)(=O)NC(=O)NC2CCCCC2)cc1`, the Potency result in assay [1], in [2], in [3], in [5], in assay [6] and in assay [7] was “inactive” each time. In addition, the max response in [4] was 4.44%.

As for `Cc1ccc2nc(N)[nH]c(=O)c2c1Sc1ccncc1`, the Potency result in [1], in [2], in assay [8], in assay [9], in [5] and in assay [7] was “inactive” throughout.

Turning to `CC(C)COC(=O)c1ccc(O)cc1`, the Potency result in assay [1], in assay [3], in assay [9] and in assay [5] was “inactive” each time.

Turning to `CCC(Cl)CC(Cl)C(Cl)C(Cl)C(Cl)C(C)Cl` (centres undefined), the activity change, negative = cytotoxic was -0.479% [at 15.8 µM] in assay [1] and -0.891% [at 15.8 µM] in assay [5]. Also, the viability change, negative = cytotoxic in assay [3] was 0.0251% [at 15.8 µM]. The cytotoxicity increase in [9] is 7.76% [at 15.8 µM]; in assay [7] it was 0.801% [at 15.8 µM]. For the same compound, in assay [6], the cytotoxicity was 2.51% [at 15.8 µM].

For `CNS(=O)(=O)c1cc(C(=O)N2CCC(CCN3C4CCC3CC(n3c(C)nc5ccccc53)C4)(c3cccc(F)c3)CC2)c(Cl)cc1F` (centres undefined), the Potency in [2] and in assay [4] was 4.36 µM (active) each time. Moreover, the Potency entry in [8], in assay [9], in [6] and in assay [7] was “inactive” each time.

On to `CCCCCCCC(=O)Oc1c(Br)cc(C#N)cc1Br`, for which the Potency result in assay [1], in [3], in [8], in assay [9], in [5] and in assay [7] was “inactive” each time. Moreover, the Potency in [2] and in assay [4] was 38.8 µM (active) each time.

On to `CC(C)OC(=O)c1ccccc1C(=O)OC(C)C`, for which the Potency result in [1], in assay [2], in [3], in assay [8], in assay [5] and in assay [6] was “inactive” each time. Further, the Potency result in assay [7] is “inactive”. In addition, in [4], the max response is -14%.

On to `Oc1ccc2c(c1)Cc1ccccc1-2`, for which the Potency result in assay [1], in [3], in assay [8] and in assay [5] was “inactive” throughout. The figures for the Potency in assay [2] and in assay [4] were 21.9 µM (active) and 19.5 µM (active), respectively.

Take `CCCCC(CC)COS(=O)(=O)O` (centres undefined): the Potency entry in [1], in assay [2], in assay [3], in assay [9], in assay [5] and in [6] was “inactive” in each case. Besides, the Potency result in assay [7] is “inactive”. In addition, the max response in assay [4] is -1.73%.

`CN1CCCN(C(c2ccccc2)c2ccc(Cl)cc2)CC1` (centres undefined): the Potency was 26.8 µM (active) in [10]; 23.9 µM (active) in assay [9]; 23.9 µM (active) in assay [5]; 23.9 µM (active) in [6]; 21.3 µM (active) in assay [7]. The Potency entry in assay [2] and in assay [3] was “inactive” each time.

For `CC1=CC[C@@H]2C[C@H]1C2(C)C`, the activity change, negative = cytotoxic in assay [1] is 1.07% [at 15.8 µM]; in assay [5], 2.7% [at 15.8 µM]. Further, in assay [2], the activity change, negative = cytotoxicity is 8.54% [at 15.8 µM]. Further, the viability change, negative = cytotoxic in assay [3] is 0.867% [at 15.8 µM]. Also, in assay [4], the max response is 1.39%. In addition, the activity change in assay [8] is 2.23% [at 15.8 µM, stronger effect = higher value]. Further, the cytotoxicity increase in assay [9] was -4.53% [at 15.8 µM]; in assay [7], -3.58% [at 15.8 µM]. Further, the cytotoxicity in assay [6] was -4.03% [at 15.8 µM].

As to `CC(C)(C)CCCCCCOC(=O)c1ccccc1C(=O)OCCCCCCC(C)(C)C`, the Potency entry in assay [1], in assay [2], in [3], in [9], in assay [5] and in assay [6] was “inactive” each time. The Potency entry in assay [7] is “inactive”. In addition, the max response in assay [4] is 7.13%.

For `Nc1cccc2c(N)cccc12`, the Potency result in assay [10], in assay [8], in assay [9], in [5] and in assay [6] was “inactive” each time.

Consider `O=P(O)(O)Oc1ccccc1`, for which the Potency entry in assay [1], in [2], in assay [3], in assay [8], in assay [5] and in assay [6] was “inactive” throughout. Besides, the Potency entry in assay [7] is “inactive”. Also, the max response in assay [4] is 12.9%.

As to `COc1cc(NCc2ccc3nc(N)nc(N)c3c2C)cc(OC)c1OC`, the Potency entry in assay [1], in [3], in [9], in [5], in assay [6] and in [7] was “inactive” each time. The Potency in [4] is 0.0239 µM (active).

With `O=C(O)CN1C(=O)c2cccc3cccc(c23)C1=O`, the Potency entry in [1], in assay [2], in [3], in [8], in [5] and in [7] was “inactive” each time. Moreover, the max response in assay [4] is 9%.

For `ClC1=C(Cl)C1(Cl)Cl`, the Potency entry in assay [1], in assay [2], in [3], in [8], in [9] and in [5] was “inactive” each time. Moreover, the Potency result in assay [6] and in assay [7] was “inactive” in each case. Besides, the max response in assay [4] was -7.96%.
